The values that follow come from ChEMBL document CHEMBL1961873, “Compounds: GSK PKIS; Assays: Nanosyn kinase panel” (2012).

Experiment [1] addresses 5'-AMP-activated protein kinase catalytic subunit alpha-2 (Homo sapiens) (UniProt P54646). The following applies: at 1 µM.
For experiment [2], the target named is T1, NUAK family SNF1-like kinase 1 (Homo sapiens) (UniProt O60285).
T1 sequence (whole entry): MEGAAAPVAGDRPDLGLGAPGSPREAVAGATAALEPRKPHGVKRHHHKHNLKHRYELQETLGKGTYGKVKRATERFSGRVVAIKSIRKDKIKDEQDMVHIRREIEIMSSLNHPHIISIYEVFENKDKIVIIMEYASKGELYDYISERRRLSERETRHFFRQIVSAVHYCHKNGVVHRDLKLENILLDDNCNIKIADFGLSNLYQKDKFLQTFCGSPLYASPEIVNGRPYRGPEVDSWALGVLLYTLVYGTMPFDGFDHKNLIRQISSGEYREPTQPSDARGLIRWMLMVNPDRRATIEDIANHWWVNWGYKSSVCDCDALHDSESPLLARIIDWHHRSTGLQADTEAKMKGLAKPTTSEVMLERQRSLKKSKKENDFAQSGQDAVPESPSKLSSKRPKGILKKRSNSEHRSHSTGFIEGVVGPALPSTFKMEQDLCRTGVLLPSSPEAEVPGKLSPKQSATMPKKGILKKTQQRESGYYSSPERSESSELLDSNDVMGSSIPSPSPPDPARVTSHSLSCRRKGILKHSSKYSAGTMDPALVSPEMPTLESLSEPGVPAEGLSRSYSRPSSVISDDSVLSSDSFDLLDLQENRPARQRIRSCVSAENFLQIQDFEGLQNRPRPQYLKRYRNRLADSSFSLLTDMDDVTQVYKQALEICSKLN
To be noted: at 0.1 µM.

In experiment [3] the target is T1, NUAK family SNF1-like kinase 1 (Homo sapiens). The following applies: at 1 µM.
Experiment [4] concerns the target T2, Serine/threonine-protein kinase BRSK1 (Homo sapiens) (UniProt Q8TDC3).
T2 sequence (whole entry): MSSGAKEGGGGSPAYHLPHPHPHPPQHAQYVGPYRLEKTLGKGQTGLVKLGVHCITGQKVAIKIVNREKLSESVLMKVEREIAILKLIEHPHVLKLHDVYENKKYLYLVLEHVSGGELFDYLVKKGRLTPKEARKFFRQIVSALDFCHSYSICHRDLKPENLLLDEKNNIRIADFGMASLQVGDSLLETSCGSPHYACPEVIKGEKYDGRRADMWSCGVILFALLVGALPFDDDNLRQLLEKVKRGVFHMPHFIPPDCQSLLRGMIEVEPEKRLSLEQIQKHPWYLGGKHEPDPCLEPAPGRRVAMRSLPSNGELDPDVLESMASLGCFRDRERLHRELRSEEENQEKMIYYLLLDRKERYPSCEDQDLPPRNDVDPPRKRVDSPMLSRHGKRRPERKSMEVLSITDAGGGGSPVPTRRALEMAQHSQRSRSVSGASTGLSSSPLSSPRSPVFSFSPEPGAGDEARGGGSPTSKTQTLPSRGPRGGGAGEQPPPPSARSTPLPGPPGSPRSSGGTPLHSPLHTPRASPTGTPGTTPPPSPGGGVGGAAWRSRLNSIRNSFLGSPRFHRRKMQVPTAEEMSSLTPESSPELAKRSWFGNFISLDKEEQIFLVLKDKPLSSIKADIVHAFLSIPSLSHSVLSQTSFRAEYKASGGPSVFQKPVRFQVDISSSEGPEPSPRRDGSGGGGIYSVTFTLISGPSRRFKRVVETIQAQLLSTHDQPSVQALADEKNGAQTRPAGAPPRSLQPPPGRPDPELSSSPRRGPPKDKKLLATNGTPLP
The following applies: at 0.1 µM.

In experiment [5] the target is T2, Serine/threonine-protein kinase BRSK1 (Homo sapiens). To be noted: at 1 µM.
Experiment [6] addresses T3, Serine/threonine-protein kinase BRSK2 (Homo sapiens) (UniProt Q8IWQ3).
T3 sequence (whole entry): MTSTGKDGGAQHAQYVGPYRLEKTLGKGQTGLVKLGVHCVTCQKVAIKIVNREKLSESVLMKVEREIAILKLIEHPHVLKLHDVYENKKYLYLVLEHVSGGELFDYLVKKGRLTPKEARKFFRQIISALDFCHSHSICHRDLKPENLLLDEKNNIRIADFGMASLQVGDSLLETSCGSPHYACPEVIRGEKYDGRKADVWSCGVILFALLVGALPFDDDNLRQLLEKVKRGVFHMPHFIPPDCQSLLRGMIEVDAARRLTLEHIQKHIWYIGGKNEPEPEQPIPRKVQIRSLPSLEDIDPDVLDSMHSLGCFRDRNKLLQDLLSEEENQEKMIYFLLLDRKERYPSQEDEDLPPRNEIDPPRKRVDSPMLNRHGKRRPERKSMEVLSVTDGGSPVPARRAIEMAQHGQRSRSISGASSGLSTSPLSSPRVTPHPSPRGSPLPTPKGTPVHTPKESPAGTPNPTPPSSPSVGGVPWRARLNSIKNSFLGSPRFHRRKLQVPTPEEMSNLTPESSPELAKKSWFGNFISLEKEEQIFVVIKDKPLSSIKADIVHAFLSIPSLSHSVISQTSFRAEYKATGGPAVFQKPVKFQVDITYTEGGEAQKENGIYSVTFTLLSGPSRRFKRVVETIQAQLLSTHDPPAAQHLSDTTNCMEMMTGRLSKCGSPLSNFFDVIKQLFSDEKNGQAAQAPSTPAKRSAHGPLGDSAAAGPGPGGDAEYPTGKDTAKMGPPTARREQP
The following applies: at 0.1 µM.

The target in experiment [7] is T3, Serine/threonine-protein kinase BRSK2 (Homo sapiens). The following applies: at 1 µM.
Experiment [8] concerns the target Calcium/calmodulin-dependent protein kinase type 1D (Homo sapiens) (UniProt Q8IU85). To be noted: at 0.1 µM.
Experiment [9] has the same target. To be noted: at 1 µM.
Experiment [10] has as its target Calcium/calmodulin-dependent protein kinase type II subunit alpha (Homo sapiens) (UniProt Q9UQM7). The following applies: at 0.1 µM.
The target is the same in experiment [11]. The following applies: at 1 µM.
The target of experiment [12] is Calcium/calmodulin-dependent protein kinase type II subunit delta (Homo sapiens) (UniProt Q13557). The following applies: at 0.1 µM.
Chain of Calcium/calmodulin-dependent protein kinase type II subunit delta (Homo sapiens) (Q13557 whole entry): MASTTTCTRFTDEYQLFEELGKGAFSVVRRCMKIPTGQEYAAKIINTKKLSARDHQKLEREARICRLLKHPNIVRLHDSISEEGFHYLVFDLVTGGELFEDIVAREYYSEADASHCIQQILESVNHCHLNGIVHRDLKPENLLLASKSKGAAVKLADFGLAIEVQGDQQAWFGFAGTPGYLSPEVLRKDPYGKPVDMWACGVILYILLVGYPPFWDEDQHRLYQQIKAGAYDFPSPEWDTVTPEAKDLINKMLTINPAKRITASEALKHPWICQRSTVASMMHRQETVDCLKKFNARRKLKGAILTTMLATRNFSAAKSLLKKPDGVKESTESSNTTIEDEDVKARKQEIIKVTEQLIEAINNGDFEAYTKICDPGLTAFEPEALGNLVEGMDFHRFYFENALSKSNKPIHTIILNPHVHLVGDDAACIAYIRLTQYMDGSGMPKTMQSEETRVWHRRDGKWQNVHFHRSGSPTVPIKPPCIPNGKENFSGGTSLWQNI
Experiment [13] shares this target. To be noted: at 1 µM.
The target of experiment [14] is T4, Calcium/calmodulin-dependent protein kinase type IV (Homo sapiens) (UniProt Q16566).
T4 sequence (whole entry): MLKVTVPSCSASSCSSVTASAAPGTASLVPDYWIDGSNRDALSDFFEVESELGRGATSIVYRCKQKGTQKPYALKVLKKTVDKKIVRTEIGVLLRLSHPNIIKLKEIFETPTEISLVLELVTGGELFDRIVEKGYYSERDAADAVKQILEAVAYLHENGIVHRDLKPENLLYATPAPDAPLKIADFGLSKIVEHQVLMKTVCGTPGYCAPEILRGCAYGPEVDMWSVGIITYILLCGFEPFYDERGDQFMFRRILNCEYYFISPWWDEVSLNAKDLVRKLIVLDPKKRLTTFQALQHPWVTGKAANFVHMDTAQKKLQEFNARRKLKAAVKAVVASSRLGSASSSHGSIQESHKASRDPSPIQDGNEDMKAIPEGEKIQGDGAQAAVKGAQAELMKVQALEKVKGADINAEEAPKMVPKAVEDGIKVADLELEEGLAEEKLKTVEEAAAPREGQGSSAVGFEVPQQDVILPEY
To be noted: at 0.1 µM.

The target in experiment [15] is T4, Calcium/calmodulin-dependent protein kinase type IV (Homo sapiens). The following applies: at 1 µM.
For experiment [16], the target named is T5, Serine/threonine-protein kinase Chk1 (Homo sapiens) (UniProt O14757).
T5 sequence (whole entry): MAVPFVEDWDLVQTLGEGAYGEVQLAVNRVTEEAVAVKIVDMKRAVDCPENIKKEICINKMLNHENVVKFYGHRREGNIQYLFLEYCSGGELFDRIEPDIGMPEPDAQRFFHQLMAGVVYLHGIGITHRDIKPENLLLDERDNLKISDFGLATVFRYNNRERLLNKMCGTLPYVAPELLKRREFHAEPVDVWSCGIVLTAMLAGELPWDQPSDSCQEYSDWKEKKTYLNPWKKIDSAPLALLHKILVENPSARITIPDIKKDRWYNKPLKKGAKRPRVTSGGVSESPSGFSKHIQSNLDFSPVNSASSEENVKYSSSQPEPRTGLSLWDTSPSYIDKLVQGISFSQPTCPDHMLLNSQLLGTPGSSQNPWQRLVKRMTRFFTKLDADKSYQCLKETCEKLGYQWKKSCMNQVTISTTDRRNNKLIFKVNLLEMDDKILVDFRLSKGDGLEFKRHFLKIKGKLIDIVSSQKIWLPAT
The following applies: at 0.1 µM.

In experiment [17] the target is T5, Serine/threonine-protein kinase Chk1 (Homo sapiens). The following applies: at 1 µM.
The target of experiment [18] is Serine/threonine-protein kinase Chk2 (Homo sapiens) (UniProt O96017). The following applies: at 0.1 µM.
Chain of Serine/threonine-protein kinase Chk2 (Homo sapiens) (O96017 whole entry): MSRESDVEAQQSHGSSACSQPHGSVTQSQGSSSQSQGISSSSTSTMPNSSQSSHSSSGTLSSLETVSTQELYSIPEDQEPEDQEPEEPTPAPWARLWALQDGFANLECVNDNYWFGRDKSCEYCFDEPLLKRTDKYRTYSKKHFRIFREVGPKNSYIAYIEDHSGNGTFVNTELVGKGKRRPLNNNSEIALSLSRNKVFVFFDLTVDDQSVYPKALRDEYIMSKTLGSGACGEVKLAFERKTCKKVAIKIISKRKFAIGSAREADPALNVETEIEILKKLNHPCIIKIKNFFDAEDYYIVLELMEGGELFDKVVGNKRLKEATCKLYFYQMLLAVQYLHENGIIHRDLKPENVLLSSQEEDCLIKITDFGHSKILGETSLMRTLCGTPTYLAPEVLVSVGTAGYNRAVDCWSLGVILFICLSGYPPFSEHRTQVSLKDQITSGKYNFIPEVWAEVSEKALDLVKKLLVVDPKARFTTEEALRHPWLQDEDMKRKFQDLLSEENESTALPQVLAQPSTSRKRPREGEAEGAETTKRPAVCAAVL
Experiment [19] shares this target. The following applies: at 1 µM.
Experiment [20] has as its target Death-associated protein kinase 1 (Homo sapiens) (UniProt P53355). To be noted: at 0.1 µM.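 Further: reported figure is the mean inhibition of DAPK1.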

A word on the inhibition: it is the drop in the measured response relative to a control, in per cent.

Each structure is given as a SMILES string.

Chain of Calcium/calmodulin-dependent protein kinase type 1D (Homo sapiens) (Q8IU85 whole entry, looked up): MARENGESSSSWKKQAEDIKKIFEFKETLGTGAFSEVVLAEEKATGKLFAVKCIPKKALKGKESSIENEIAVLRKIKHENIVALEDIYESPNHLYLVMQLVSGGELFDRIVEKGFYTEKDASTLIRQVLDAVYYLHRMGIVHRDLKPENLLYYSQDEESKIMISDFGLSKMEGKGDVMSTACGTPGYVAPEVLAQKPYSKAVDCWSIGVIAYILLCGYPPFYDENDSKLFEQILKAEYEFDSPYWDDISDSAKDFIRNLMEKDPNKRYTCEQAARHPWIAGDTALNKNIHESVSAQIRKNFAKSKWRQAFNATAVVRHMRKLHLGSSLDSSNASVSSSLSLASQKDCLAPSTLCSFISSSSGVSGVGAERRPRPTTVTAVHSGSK
Chain of Calcium/calmodulin-dependent protein kinase type II subunit alpha (Homo sapiens) (Q9UQM7 whole entry): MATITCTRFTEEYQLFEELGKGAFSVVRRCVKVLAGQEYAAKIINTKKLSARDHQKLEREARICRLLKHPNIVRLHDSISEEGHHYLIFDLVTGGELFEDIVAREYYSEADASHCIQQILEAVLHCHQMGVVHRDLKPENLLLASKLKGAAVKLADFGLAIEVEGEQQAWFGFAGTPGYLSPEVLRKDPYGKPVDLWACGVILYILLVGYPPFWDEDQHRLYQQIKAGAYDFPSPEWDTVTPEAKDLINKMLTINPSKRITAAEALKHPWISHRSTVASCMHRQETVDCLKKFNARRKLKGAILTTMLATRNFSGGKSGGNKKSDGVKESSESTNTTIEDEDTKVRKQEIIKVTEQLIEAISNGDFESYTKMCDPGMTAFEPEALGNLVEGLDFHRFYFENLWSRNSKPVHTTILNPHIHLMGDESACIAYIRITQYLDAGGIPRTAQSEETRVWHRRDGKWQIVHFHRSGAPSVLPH
Chain of Death-associated protein kinase 1 (Homo sapiens) (P53355 whole entry, looked up): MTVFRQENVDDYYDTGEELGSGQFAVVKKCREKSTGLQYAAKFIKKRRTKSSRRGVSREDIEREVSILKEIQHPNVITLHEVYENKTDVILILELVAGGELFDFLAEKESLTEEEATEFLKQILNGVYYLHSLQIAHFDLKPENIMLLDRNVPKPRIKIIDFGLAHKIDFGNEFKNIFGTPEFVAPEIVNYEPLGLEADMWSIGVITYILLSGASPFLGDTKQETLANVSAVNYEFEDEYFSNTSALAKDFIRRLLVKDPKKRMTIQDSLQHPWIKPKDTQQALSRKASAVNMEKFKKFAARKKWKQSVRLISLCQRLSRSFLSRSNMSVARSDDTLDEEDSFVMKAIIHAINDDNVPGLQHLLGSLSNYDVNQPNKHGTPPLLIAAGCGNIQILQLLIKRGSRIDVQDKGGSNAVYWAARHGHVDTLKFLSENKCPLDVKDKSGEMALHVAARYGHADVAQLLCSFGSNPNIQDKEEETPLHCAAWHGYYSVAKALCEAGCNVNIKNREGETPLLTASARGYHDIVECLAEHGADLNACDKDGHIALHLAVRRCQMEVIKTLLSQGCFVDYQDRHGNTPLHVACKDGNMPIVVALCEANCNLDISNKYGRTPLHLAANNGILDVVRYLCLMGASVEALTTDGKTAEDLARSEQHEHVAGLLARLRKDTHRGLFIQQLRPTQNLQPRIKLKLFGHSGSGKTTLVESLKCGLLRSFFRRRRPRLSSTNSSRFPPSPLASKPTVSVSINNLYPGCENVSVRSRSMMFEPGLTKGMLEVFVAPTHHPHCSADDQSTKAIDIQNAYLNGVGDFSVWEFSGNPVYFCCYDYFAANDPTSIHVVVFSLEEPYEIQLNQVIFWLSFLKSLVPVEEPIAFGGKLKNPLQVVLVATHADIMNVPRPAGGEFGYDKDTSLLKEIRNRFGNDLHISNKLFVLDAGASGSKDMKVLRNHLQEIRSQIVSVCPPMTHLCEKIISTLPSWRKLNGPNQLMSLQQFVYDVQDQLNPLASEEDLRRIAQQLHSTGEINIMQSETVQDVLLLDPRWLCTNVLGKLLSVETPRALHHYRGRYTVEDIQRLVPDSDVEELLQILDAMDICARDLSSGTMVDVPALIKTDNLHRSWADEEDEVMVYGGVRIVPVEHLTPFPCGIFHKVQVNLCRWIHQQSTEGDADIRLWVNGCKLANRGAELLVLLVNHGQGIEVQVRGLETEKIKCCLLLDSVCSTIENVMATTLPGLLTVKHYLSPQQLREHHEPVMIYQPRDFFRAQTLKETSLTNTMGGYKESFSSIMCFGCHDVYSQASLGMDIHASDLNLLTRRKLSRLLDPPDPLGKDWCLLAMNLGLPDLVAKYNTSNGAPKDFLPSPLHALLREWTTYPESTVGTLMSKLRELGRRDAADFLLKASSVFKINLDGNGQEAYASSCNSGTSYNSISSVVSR
Chain of 5'-AMP-activated protein kinase catalytic subunit alpha-2 (Homo sapiens) (P54646 whole entry, looked up): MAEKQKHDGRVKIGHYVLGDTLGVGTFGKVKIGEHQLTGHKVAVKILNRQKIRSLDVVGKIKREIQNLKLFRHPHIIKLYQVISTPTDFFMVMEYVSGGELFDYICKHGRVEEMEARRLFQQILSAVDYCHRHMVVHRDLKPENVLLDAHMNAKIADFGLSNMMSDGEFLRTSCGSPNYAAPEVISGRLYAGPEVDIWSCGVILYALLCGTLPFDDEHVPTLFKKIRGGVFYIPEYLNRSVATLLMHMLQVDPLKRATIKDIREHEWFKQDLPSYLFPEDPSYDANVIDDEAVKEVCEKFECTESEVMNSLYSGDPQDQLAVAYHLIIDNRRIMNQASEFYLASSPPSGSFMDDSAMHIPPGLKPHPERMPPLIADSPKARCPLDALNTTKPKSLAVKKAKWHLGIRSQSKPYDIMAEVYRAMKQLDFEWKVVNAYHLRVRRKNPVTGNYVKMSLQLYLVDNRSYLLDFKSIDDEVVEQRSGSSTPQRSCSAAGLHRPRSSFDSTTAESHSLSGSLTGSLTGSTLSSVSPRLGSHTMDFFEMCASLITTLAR

In the case of `CCN(CC)Cc1ccc(Nc2nccc(-c3cnn4ncccc34)n2)cc1`, the inhibition in [1] came to 12.7%; in experiment [2], 69%; in experiment [3], 84.3%; in experiment [4] it was 3.36%; in [5], 3.16%; in experiment [6], 2.2%. Also, the inhibition was 10.6% in experiment [7]; -0.62% in [8]; 4.23% in [9]; 2.6% in [10]; 4.21% in [11]; 3.84% in experiment [12]. For the same compound, the inhibition was 14.3% in experiment [13]; -0.37% in experiment [14]; 0.34% in experiment [15]; 1.29% in [16]; 11.6% in experiment [17]; 2.5% in experiment [18]. In addition, the inhibition was determined as 7.56% in [19] and 2.68% in experiment [20].
On to `CCc1nccc2c1nc(-c1nonc1N)n2CC`, for which the inhibition in [1] amounted to 2%; in experiment [2] it was 2.71%; in [3], 4.47%; in [4], 0.98%; in experiment [5], 4.27%; in [6], 2.16%. The inhibition in experiment [7] came to 4.53%; in experiment [8], 1.07%; in experiment [9], 1.8%; in experiment [10] it was 0.2%; in experiment [11] it was 2.34%; in experiment [12] it was 2%. Further, the inhibition in [13] is 3.76%; in [14] it was 2.07%; in experiment [15], 1.55%; in [16] it was 1.61%; in experiment [17], -3.41%; in experiment [18] it was -1.09%. For the same compound, the inhibition in [19] is -0.94%; in experiment [20] it was 0.87%.
For `O=C(Nc1n[nH]c2nc(-c3ccc(O)cc3)c(Br)cc12)C1CC1`, the inhibition was found to be 12.1% in experiment [1]; 8.05% in experiment [2]; 30.2% in experiment [3]; 25.8% in experiment [4]; 66.8% in [5]; 33.5% in experiment [6]. The inhibition in experiment [7] is 70.2%; in experiment [8] it was 3.09%; in [9], 14.4%; in [10], 4.24%; in experiment [11], 8.39%; in [12], 6.47%. In addition, the inhibition in experiment [13] was 20.1%; in experiment [14] it was -0.14%; in experiment [15] it was 2.12%; in experiment [16], 8.74%; in experiment [17], 16.8%; in [18], 2.09%. Moreover, the figures for the inhibition in experiment [19] and in [20] were 4.23% and 5.9%, respectively.
As to `CS(=O)(=O)CCNCc1cc(-c2cc3c(Nc4ccc(OCc5cccc(F)c5)c(Cl)c4)ncnc3s2)cs1`, the inhibition in experiment [1] is 3.11%; in [2], -0.49%; in experiment [3], 3.79%; in experiment [4], 1.37%; in experiment [5], -0.77%; in [6], 0.67%. The inhibition in experiment [7] was 4.02%; in experiment [8], 0.48%; in experiment [9], 2.27%; in [10], 3.07%; in [11], 3.15%; in experiment [12], 4.55%. Moreover, the inhibition in [13] was 7.4%; in experiment [14], -2.05%; in experiment [15], 2.64%; in [16], 1.14%; in experiment [17] it was 4.23%; in [18] it was 4.96%. For the same compound, the inhibition is 11.2% in experiment [19] and 2.74% in experiment [20].
